Compounds with a hit are over-represented: about 6.8% of the library has one in this group of screens.
PINK1 modulator: changes PINK1 expression; PINK1 immunofluorescence, high-content cytometry, 24 h; Potency, µM (doses to about 76.6 µM), for the others: at the top dose activation (PINK1 increase), hits mostly activators; hit rate 0.2% among 410,000; AID 624263; active = well fitted activation curve with a large enough effect; inconclusive = small, poorly fitted or top-dose-only effect; cell line not stated here; also: % of control where 0% means no effect; nearly all actives have a fitted effect of over 65% in size
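Cells are seeded, rested 12 hours, then given compound at five concentrations or DMSO for 24 hours. After fixation, blocking and antibody staining, PINK1 amount and mitochondrial localization are scored; CCCP serves as control.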
PTAP TSG101 blk: blocks PTAP/TSG101 interaction to inhibit HIV-1 budding; Q99816; Fluorescence polarization, FITC-PTAP peptide / Tsg101 binding; Potency, µM (doses to about 115 µM), for inactives: at the highest dose activity change, negative = inhibition, usual class: inhibitors; 340,000 tested, under 10 active; AID 493005; active = well fitted inhibition curve with a large enough effect in the main read-out, with a control signal flat, not every such curve was filed as active; inconclusive = small, poorly fitted or top-dose-only effect, or effect the other way, or a change in a side signal; inactive = no such curve, though single readings can be large or run the other way; also: % of control where 0% means no effect
Target sequence (Q99816 whole entry, looked up): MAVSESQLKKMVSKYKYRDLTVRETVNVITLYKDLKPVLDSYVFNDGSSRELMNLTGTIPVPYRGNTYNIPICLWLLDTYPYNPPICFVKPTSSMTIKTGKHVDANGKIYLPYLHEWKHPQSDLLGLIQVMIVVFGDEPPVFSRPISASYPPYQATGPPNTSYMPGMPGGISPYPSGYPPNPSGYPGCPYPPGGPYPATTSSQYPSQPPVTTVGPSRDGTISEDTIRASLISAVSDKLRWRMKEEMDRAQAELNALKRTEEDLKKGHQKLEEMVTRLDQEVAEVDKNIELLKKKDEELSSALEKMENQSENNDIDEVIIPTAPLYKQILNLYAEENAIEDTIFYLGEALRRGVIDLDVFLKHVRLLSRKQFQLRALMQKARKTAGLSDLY
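Tsg101 binding domain (10 uM final) was mixed with compound and a FITC-labeled PTAP peptide (50 nM final) in HEPES pH 7.5 buffer with NaCl, Tween 20, EDTA and TCEP; fluorescence polarization was read after 20 min at r.t.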
MCF10A rereplic: DNA re-replication induction in MCF 10a cells; Potency, µM (doses to about 46.1 µM), inactives show at the highest dose activity, positive = re-replication, most hits filed as activators; MCF 10A DNA re-replication, Hoechst nuclear intensity, 48 h; hit rate 2.9% among 350,000; also: % of control where 0% means no effect; nearly all actives have a fitted effect of over 50% in size
SW480 rereplic: induces DNA re-replication in SW480 colon adenocarcinoma cells; hit rate 1.8% among 340,000; SW480 DNA re-replication, Hoechst DNA content imaging, 48 h; AID 624297; Potency, µM (series often up to 46.1 µM), for the others: top-dose re-replication activation, most hits filed as activators; also: % of control where 0% means no effect; nearly all actives have a fitted effect of over 55% in size
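Readout is total intensity of Hoechst-stained nuclei, excited at 405 nm and collected at 500-530 nm. Compound treatment lasted 48 hr at 37 C in 5% CO2 before staining.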
KB-3-1 tox: kills parental KB-3-1 adenocarcinoma cells; hit rate 1.4% among 400,000; Potency, µM (top dose mostly 46.1 µM), most hits filed as cytotoxic; KB-3-1 viability, CellTiter-Glo ATP luminescence, 72 h; AID 1347075; also: % is scaled to controls: 0 for no effect and ±100 for the full control effect; nearly all actives have a fitted effect of over 60% in size
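Parental KB-3-1 adenocarcinoma cells in phenol-red-free DMEM with 10% FBS were pin-treated with compounds at several concentrations, incubated 72 h at 37 °C, and viability read by CellTiter-Glo luminescence; concentration-effect curves were fitted after normalization.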
KB-V1 MDR tox: KB-V1 MDR subline cytotoxicity. KB-V1 MDR cells viability, CellTiter-Glo, 72 h. Potency, µM (titrated, usually from 46.1 µM), hits mostly cytotoxic. hit rate 3.4% among 400,000; also: % is scaled to controls: 0 for no effect and ±100 for the full control effect; nearly all actives have a fitted effect of over 60% in size
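In this primary screen, KB-V1 cells overexpressing P-gp are incubated with library compounds (lowest to highest concentration) for 72 h at 37 degrees C before a luminescent ATP viability read.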
* hit, by the source's call; i = inactive; u = inconclusive; x = no result given; ! = not active in a repeat; [ ] = dose if it differs, or a comment. Unless noted, calls follow the shape of the dose curve; as a rule, active = well fitted curve in the direction sought with a large enough effect; inconclusive = small, poorly fitted or top-dose-only effect, or another doubt; inactive = no such curve, though single readings can be large; an effect the other way counts as inactive or inconclusive. Potency is read from the fitted curve at half-maximal effect.

SMILES	PINK1 modulator	PTAP TSG101 blk	MCF10A rereplic	SW480 rereplic	KB-3-1 tox	KB-V1 MDR tox
CCOC(=O)C1=C(N)Oc2ccc3ccccc3c2C1c1ccc(O)cc1 (stereo not drawn)	1.8%	-7.9%	18.4µM*	1.3%	i	i
CC1CCCN(S(=O)(=O)c2ccc([N+](=O)[O-])cc2)C1 (stereo not drawn)	4.5%	-2.6%	-1.2%	1.2%	i	i
COc1cc(OC)c2c(-c3cccc(-c4ccc(N(C)C)cc4)c3)cc(=O)oc2c1	5.7%	-2.2%	u	4.11µM*	2.59µM*	u
CC1C(=O)C(C)C(c2cc(Br)ccc2O)NC1c1cc(Br)ccc1O (stereo not drawn)	-1.9%	0.0%	23.1µM*	u	u	u
CCCCCCCCNC(C)C(O)c1ccc(SC(C)C)cc1 (stereo not drawn)	-1.1%	-0.3%	23.7µM*!	u	i	16.4µM*
c1ccc2c(-c3csc(-c4ccncc4)n3)c[nH]c2c1	-0.5%	-1.6%	u	20.6µM*	u	u
COc1ccc([N+](=O)[O-])cc1/C=N/NC(=O)c1nonc1N	-0.8%	-1.3%	16.4µM*	18.4µM*	i	i
Cc1ccccc1OCCNc1cc(N2CCN(CCO)CC2)ccc1[N+](=O)[O-]	-0.9%	-1.7%	17.7%	0.1%	i	u
CCn1c(C(=O)N2CCCC(C(=O)O)C2)cc2sccc21 (stereo not drawn)	2.1%	-0.1%	1.8%	8.6%	i	i
CCc1ccc(NCc2cc3cc4c(cc3n(CC(=O)Nc3ccccc3C)c2=O)OCCO4)cc1	-1.0%	x	x	x	i	i
CC(/C=N/NC(=O)c1cccc(F)c1)=C\c1ccccc1	2.8%	-7.2%	u	14.6µM*	16.4µM*	u
COc1cc(Cl)c([C@@H]2C[C@H]3CN(c4ccccc4)C(=O)[C@]34CCCN24)cc1OC	0.3%	-2.1%	7.1%	-18.1%	i	i
Cc1ccccc1-n1c(-c2ccoc2C)n[nH]c1=S	1.3%	-1.2%	0.6%	-4.9%	i	i
CCOC(=O)C1CCN(C(=O)Cn2c(=O)oc3cc(S(=O)(=O)N4CCC(C)CC4)ccc32)CC1	4.2%	x	x	x	i	i
Cc1ccc(C)c(CN2C(=O)c3ccccc3S(=O)(=O)c3ccc(C(=O)Nc4ccccc4C(F)(F)F)cc32)c1	-0.6%	x	x	x	i	i
COC(=O)c1ccc(NC(=O)Nc2ccccc2F)cc1	-0.7%	-2.9%	-8.0%	-3.8%	u	i
CNC(=O)/C(C#N)=C/c1c(N2CC(C)OC(C)C2)nc2ccccn2c1=O (stereo not drawn)	5.2%	-0.1%	7.31µM*	u	i	i
C=C1/C(=C\C=C2/CCC[C@]3(C)[C@@H]([C@H](C)CCCC(C)(C)O)CC[C@@H]23)C[C@@H](O)C[C@@H]1O	x	x	21.1µM*	1.5%	x	x
COc1ccc(C(=O)Nc2cc(OC)ccc2OC)cc1	1.4%	-6.5%	-0.4%	3.7%[9.22 µM]	i	i
CCOc1ccccc1CN1CCc2nc(Nc3ccc4c(c3)OCCO4)ncc2C1	0.7%	x	x	x	i	i
CCOC(=O)CN1C(=O)N[C@H](c2ccc(Br)cc2)C(C(C)=O)=C1C	-1.6%	-14.7%	6.51µM*	u	i	i
CC1CCC2C(C1)c1sc(=O)[nH]c1SC2(C)C (stereo not drawn)	8.7%[38.3 µM]	-11.0%	u	2.3%	i	18.4µM*
CCOC(=O)c1c(-c2ccc(F)cc2)csc1NC(=O)C1CCCO1 (stereo not drawn)	6.7%	0.3%	6.4%	-7.3%	i	u
Cc1ccc(OCCNc2ccc(S(=O)(=O)N3CCCC3)cn2)cc1	-2.6%	-3.9%	58.4%	20.6µM*	i	u
COc1cccc(N2CCN(C(=O)C3CCCN(S(=O)(=O)c4ccc5c(c4)oc(=O)n5C)C3)CC2)c1 (stereo not drawn)	-1.0%	-3.4%	0.9%	-25.6%	11.6µM*!	i
CCCCCc1ccc(-c2ccc(/C=C/C(=O)O)cc2)nc1	-0.6%	0.6%	u	-3.7%	i	i
O=C1c2ccccc2C(=O)N1CCCCN(C(=O)c1cc([N+](=O)[O-])cc([N+](=O)[O-])c1)c1ccc(Cl)cc1	-2.0%	-4.2%	3.1%	7.5%	i	i

Assay outcomes from PubChem BioAssay.
